Experimental data reported in the supplement of paper PMC10849652.
The full data set covers some 8,800 targets. This sample favours those with a hit. About 0.5% of all pairs of compound and target were hits.

Assays:
Assay in all cases: log2 fold change, soluble protein after heating vs DMSO (PISA); higher = thermal stabilisation; K562 lysate, 10 uM; active = over 0.2 and 3.5 SD of the protein, either way, in both replicates (recomputed)
[1] = compound: CC(=O)c1cnc2ccc(-c3cc(Cl)c(O)c(Cl)c3)nc2c1N[C@H]1CC[C@H](CN(C)C)CC1
Method in brief: (§1)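 Dounce homogenisation of K562 pellets in PBS pH 7.4 with 1 mM MgCl2 produced a crude extract, used at 1 mg/mL protein. Exposure to 10 μM compound lasted 30 min, and aliquots were then heated for 3 min across 48°C-58°C, pooled and brought to 0.5% NP-40 at 4°C. The supernatant after 21,000xg for 90 min was quantified by TMTpro 16plex LC-MS/MS with channel sums equalised. Duplicate values are given as log-two fold change in thermal stability relative to solvent controls.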

ralimetinib = compound: CC(C)(C)Cn1c(N)nc2ccc(-c3[nH]c(C(C)(C)C)nc3-c3ccc(F)cc3)nc21 [ralimetinib]
Method in brief: as §1

[2] = compound: CC(C)(O)CC(=O)NCCn1ccc2ncnc(Nc3ccc(Oc4cccc(C(F)(F)F)c4)c(Cl)c3)c21
Method in brief: as §1

[3] = compound: CC(C)C1=C2N=C(C=C(N2N=C1)NCC3=CC=CC=C3)NCCCCCCN
Method in brief: as §1

[4] = compound: CC1=C(C(CC(=O)N1)C2=CC=C(C=C2)C(F)(F)F)C(=O)NC3=C(C=C4C(=C3)C=NN4)F
Method in brief: as §1

[5] = compound: CC1=C(C2=C(C=C1)C(=O)C3=CC=CC=C3N2CCCN)C
Method in brief: as §1

[6] = compound: CC1=C(C=C(C=C1)NC(=O)C2=CC(=CC=C2)C(C)(C)C#N)NC3=CC4=C(C=C3)N=CN(C4=O)C
Method in brief: as §1

[7] = compound: CC1=C(C=C(C=C1)NC(=O)C2=CC(=CC=C2)N(C)C)NC(=O)C3=CC=C(C=C3)O
Method in brief: as §1

[8] = compound: CC1=CC=C(C=C1)SC2=C3C=C(SC3=CN=C2)C(=O)N
Method in brief: as §1

vemurafenib = compound: CCCS(=O)(=O)Nc1ccc(F)c(C(=O)c2c[nH]c3ncc(-c4ccc(Cl)cc4)cc23)c1F [vemurafenib]
Method in brief: as §1

[9] = compound: CCCS(=O)(=O)Nc1ccc(F)c(C(=O)c2c[nH]c3ncc(Cl)cc23)c1F
Method in brief: as §1

barasertib = compound: CCN(CCCOc1ccc2c(Nc3cc(CC(=O)Nc4cccc(F)c4)[nH]n3)ncnc2c1)CCOP(=O)(O)O [barasertib]
Method in brief: as §1

[10] = compound: CC[C@@H]1C(=O)N(C)c2cnc(Nc3ccc(C(=O)NC4CCN(C)CC4)cc3OC)nc2N1C1CCCC1
Method in brief: as §1

volasertib = compound: CC[C@@H]1C(=O)N(C)c2cnc(Nc3ccc(C(=O)N[C@H]4CC[C@H](N5CCN(CC6CC6)CC5)CC4)cc3OC)nc2N1C(C)C [volasertib]
Method in brief: as §1

[11] = compound: CCn1c(C(=O)N(C2CC2)C2CC2)cc2c3c(ncn3C)c(Nc3cc(C)n(C)n3)nc21
Method in brief: as §1

[12] = compound: CCn1cc(-c2ccnc3[nH]c(-c4cccc(CN(C)C)c4)cc23)c(-c2ccc(NC(=O)N(C)C)cc2)n1
Method in brief: as §1

[13] = compound: CN1CCC(CNc2ccc3ncc(-c4cccc(OC(F)(F)F)c4)n3n2)CC1
Method in brief: as §1

saracatinib = compound: CN1CCN(CCOc2cc(OC3CCOCC3)c3c(Nc4c(Cl)ccc5c4OCO5)ncnc3c2)CC1 [saracatinib]
Method in brief: as §1

sotrastaurin = compound: CN1CCN(c2nc(C3=C(c4c[nH]c5ccccc45)C(=O)NC3=O)c3ccccc3n2)CC1 [sotrastaurin]
Method in brief: as §1

Measured: log2 fold change

CLASP2 isoform 3 (UniProt O75122)
inactive: [1] 0.004 | ralimetinib 0.019 | [2] -0.014 | [3] 0.025 | [4] 0.019 | [5] -0.008 | [6] 0.023 | [7] 0.042 | [8] 0.004 | vemurafenib 0.054 | [9] -0.002 | barasertib 0.02 | [10] 0.015 | volasertib -0.006 | [11] 0.013 | [12] -0.162 | [13] 0.093 | saracatinib 0.011 | sotrastaurin 0.01

CLPB isoform 2 (UniProt Q9H078)
UniProt Q9H078, sequence (Q9H078 whole entry, looked up): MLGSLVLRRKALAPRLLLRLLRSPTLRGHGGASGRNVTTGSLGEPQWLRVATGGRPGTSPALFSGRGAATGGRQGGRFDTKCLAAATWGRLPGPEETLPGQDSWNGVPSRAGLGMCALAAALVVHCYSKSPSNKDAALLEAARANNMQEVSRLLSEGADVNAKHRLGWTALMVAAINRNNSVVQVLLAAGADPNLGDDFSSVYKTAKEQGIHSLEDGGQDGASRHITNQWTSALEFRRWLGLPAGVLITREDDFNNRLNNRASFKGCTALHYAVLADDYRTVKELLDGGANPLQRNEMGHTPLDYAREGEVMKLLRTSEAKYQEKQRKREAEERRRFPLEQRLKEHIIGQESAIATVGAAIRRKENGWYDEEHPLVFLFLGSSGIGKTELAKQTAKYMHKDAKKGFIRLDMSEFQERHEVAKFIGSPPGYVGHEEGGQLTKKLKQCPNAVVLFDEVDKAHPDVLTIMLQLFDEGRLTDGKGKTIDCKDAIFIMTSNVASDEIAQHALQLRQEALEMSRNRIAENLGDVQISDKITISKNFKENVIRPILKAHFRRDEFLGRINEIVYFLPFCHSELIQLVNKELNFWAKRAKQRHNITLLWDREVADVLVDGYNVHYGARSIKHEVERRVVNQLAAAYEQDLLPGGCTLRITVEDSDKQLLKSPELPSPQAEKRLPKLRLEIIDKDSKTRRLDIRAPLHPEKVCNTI
inactive: [1] -0.016 | ralimetinib 0.002 | [2] -0.024 | [3] -0.006 | [4] 0.002 | [5] -0.054 | [6] -0.011 | [7] 0.025 | [8] 0.012 | vemurafenib 0.011 | [9] 0.023 | barasertib 0.026 | [10] 0.007 | volasertib -0.042 | [11] 0.044 | [12] 0.078 | [13] -0.045 | saracatinib 0.004 | sotrastaurin -0.012

CPLX1 (UniProt O14810)
UniProt O14810, sequence (O14810 whole entry, looked up): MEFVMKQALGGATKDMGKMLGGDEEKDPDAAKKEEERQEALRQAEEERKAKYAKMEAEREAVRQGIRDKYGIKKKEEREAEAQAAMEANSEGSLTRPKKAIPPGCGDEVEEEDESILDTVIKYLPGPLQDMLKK
active: [5] 0.874 | saracatinib 0.893
inactive: [1] -0.071 | ralimetinib 0.079 | [2] -0.139 | [7] 0.037 | [8] 0.119 | vemurafenib 0.034 | [9] 0.057 | [10] -0.026 | volasertib 0.029 | [11] -0.074

CNNM2 (UniProt Q9H8M5)
UniProt Q9H8M5, sequence (Q9H8M5 whole entry, looked up): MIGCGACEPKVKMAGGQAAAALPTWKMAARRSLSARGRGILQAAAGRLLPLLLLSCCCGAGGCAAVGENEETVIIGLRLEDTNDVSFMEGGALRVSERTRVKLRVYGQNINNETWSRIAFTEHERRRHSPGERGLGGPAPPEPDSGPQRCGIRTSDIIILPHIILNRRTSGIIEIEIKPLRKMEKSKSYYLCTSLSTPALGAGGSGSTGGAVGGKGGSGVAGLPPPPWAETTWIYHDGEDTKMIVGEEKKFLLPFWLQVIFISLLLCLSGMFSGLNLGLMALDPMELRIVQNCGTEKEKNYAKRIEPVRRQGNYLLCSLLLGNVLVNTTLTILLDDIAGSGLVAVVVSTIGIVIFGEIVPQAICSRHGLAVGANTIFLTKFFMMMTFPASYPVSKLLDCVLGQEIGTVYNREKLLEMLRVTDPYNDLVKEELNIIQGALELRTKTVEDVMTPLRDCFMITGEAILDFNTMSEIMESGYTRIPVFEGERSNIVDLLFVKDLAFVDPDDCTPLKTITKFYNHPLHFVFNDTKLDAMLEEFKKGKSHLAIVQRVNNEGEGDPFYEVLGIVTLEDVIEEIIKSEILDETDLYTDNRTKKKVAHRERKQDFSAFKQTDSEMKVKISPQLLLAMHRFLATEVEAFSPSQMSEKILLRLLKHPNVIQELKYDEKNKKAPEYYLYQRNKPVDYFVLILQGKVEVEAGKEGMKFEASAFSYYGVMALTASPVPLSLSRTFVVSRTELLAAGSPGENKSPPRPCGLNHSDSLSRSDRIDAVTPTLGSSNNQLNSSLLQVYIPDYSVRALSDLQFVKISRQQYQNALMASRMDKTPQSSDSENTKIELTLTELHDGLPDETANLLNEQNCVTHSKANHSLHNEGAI
active: [2] 0.348
inactive: [1] 0.004 | ralimetinib 0.31 | [3] 0.048 | [5] -0.031 | [6] -0.054 | [7] -0.157 | [8] -0.015 | vemurafenib 0.025 | [9] 0.024 | [10] 0 | volasertib -0.043 | [11] -0.091 | [12] -0.059 | [13] 0.036 | saracatinib -0.039 | sotrastaurin 0.091

CLCN3 isoform 2 (UniProt P51790)
UniProt P51790, sequence (P51790 whole entry, looked up): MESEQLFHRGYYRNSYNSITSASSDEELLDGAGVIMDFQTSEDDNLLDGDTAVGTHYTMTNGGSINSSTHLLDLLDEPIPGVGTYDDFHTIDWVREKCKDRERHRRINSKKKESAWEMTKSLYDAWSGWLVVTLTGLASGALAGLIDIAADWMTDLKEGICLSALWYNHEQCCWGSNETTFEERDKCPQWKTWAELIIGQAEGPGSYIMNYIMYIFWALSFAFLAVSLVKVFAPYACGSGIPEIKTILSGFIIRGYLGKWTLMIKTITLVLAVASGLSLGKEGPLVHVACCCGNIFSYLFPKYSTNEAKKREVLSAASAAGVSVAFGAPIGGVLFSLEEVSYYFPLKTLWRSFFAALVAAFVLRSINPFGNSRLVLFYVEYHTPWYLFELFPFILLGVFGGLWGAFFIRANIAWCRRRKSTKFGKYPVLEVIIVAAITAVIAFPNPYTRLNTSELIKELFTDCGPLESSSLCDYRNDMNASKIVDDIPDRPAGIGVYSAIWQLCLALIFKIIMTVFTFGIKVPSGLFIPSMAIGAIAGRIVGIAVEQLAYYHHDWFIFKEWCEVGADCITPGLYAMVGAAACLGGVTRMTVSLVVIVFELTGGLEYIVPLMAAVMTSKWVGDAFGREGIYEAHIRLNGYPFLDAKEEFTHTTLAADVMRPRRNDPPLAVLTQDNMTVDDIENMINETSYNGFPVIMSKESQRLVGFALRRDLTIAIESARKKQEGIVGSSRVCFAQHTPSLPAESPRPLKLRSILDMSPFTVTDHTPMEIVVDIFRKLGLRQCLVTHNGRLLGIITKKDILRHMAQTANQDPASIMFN
inactive: [1] 0.029 | ralimetinib 0.02 | [2] -0.032 | [3] -0.035 | [4] -0.017 | [5] -0.066 | [6] 0.029 | [7] 0.048 | [8] -0.013 | vemurafenib -0.015 | [9] 0.052 | barasertib -0.004 | [10] 0.003 | volasertib -0.022 | [11] -0.024 | [12] -0.039 | [13] 0.013 | saracatinib -0.018 | sotrastaurin 0.054

CORO7 (UniProt P57737)
inactive: ralimetinib -0.039 | [2] 0.06 | [3] -0.076 | [4] -0.202 | [5] 0.067 | [6] -0.229 | [7] 0.134 | vemurafenib -0.143 | [10] 0.089 | [11] -0.025 | [12] 0.321 | [13] 0.165 | saracatinib 0.166 | sotrastaurin 0.137

CNOT2 (UniProt F8VRS8)
inactive: [3] -0.001

CUX1 isoform 2 (UniProt Q13948)
inactive: [1] 0.07 | ralimetinib -0.069 | [2] 0.052 | [3] -0.16 | [5] -0.027 | [6] 0.385 | [7] 0.043 | [8] -0.086 | vemurafenib 0.013 | [9] 0.084 | [10] -0.087 | volasertib -0.001 | [11] 0.019 | [12] 0.06 | [13] -0.34 | saracatinib -0.054 | sotrastaurin 0.081

DDAH1 (UniProt O94760)
UniProt O94760, sequence (O94760 whole entry, looked up): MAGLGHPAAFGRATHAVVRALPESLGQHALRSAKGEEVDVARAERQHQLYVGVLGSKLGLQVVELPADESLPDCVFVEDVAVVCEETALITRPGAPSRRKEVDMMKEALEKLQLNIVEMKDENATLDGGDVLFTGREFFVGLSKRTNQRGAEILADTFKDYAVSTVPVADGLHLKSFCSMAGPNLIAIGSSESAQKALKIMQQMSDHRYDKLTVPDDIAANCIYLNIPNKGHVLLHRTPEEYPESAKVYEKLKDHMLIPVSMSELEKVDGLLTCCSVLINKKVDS
inactive: [1] -0.016 | ralimetinib -0.037 | [2] -0.045 | [3] -0.001 | [6] 0.137 | [7] -0.005 | [8] -0.04 | vemurafenib 0.054 | [9] 0.071 | [10] 0.04 | volasertib 0.068 | [11] 0.061 | [12] -0.068 | [13] -0.051 | sotrastaurin -0.022
active: [5] -0.441 | saracatinib -0.308

DALRD3 (UniProt Q5D0E6)
inactive: [1] 0.028 | [3] -0.024 | [8] 0.037 | vemurafenib -0.033 | [9] -0.025 | [10] -0.095 | volasertib -0.041 | [12] 0.003 | [13] 0.144

CLCN3 (UniProt P51790)
inactive: [1] 0.038 | ralimetinib 0.038 | [2] 0.05 | [3] -0.089 | [4] -0.03 | [5] 0.024 | [6] -0.155 | [7] -0.017 | [8] 0.079 | vemurafenib -0.096 | [9] -0.076 | barasertib 0.014 | [10] -0.178 | volasertib -0.025 | [11] 0.034 | [12] 0.009 | [13] 0.004 | saracatinib 0.01 | sotrastaurin -0.017

COL12A1 (UniProt Q99715)
inactive: [1] 0.72 | [3] 0.024 | [5] -0.224 | [8] 0.005 | vemurafenib 0.239 | [9] 0.178 | [10] 0.194 | volasertib -0.139 | saracatinib 0.063 | sotrastaurin -0.233
active: [6] 1.57

DAPK1 isoform 3 (UniProt P53355)
inactive: [1] 0.35 | ralimetinib 0.041 | [2] 0 | [3] -0.077 | [4] 0.138 | [5] 0.017 | [6] -0.151 | [7] -0.026 | [8] -0.094 | vemurafenib 0.047 | [9] -0.203 | volasertib -0.138 | [11] 0.022 | [12] 0.138 | [13] -0.04 | saracatinib 0.022 | sotrastaurin -0.039

DESI2 (UniProt Q9BSY9)
UniProt Q9BSY9, sequence (Q9BSY9 whole entry, looked up): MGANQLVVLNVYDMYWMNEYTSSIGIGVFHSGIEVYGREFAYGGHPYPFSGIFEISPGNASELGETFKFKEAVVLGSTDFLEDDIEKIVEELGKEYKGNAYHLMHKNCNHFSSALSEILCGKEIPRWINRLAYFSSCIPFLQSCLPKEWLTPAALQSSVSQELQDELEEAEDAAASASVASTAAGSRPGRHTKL
inactive: vemurafenib 0.064 | [10] 0.089 | [12] 0.116 | [13] -0.113

CNK3/IPCEF1 isoform 2 (UniProt G9CGD6)
UniProt G9CGD6, sequence (G9CGD6 whole entry, looked up): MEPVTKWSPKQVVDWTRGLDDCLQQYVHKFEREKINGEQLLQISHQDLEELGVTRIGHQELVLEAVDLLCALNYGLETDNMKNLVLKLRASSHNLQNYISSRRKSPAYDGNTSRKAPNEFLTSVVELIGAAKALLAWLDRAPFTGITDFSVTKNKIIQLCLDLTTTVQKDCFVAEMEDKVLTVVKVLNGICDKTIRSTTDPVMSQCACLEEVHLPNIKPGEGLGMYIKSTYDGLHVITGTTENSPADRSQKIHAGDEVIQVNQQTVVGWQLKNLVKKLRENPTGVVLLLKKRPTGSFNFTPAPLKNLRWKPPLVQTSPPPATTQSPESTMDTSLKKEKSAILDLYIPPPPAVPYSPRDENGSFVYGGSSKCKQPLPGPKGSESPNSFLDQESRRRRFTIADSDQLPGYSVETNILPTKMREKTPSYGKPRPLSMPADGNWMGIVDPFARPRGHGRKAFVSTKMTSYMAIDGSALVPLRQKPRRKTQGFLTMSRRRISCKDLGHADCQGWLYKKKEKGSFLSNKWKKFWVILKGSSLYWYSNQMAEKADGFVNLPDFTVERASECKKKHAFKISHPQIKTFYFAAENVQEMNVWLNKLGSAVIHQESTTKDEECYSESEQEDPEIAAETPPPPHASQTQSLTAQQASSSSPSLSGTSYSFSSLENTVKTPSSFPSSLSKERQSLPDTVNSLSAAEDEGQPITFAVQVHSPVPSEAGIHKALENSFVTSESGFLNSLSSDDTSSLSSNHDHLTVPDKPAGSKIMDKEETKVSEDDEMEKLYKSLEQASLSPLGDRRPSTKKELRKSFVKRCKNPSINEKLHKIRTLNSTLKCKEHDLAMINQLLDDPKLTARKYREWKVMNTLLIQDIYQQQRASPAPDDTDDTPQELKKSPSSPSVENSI
active: [12] -1.81
inactive: ralimetinib 0.215 | [2] -0.138 | [3] -0.096 | [5] 0.075 | [7] 0 | vemurafenib -0.062 | [10] 0.056 | [11] 0.078 | [13] 0.506 | saracatinib 0.053

DNM2 isoform 4 (UniProt P50570)
UniProt P50570, sequence (P50570 whole entry, looked up): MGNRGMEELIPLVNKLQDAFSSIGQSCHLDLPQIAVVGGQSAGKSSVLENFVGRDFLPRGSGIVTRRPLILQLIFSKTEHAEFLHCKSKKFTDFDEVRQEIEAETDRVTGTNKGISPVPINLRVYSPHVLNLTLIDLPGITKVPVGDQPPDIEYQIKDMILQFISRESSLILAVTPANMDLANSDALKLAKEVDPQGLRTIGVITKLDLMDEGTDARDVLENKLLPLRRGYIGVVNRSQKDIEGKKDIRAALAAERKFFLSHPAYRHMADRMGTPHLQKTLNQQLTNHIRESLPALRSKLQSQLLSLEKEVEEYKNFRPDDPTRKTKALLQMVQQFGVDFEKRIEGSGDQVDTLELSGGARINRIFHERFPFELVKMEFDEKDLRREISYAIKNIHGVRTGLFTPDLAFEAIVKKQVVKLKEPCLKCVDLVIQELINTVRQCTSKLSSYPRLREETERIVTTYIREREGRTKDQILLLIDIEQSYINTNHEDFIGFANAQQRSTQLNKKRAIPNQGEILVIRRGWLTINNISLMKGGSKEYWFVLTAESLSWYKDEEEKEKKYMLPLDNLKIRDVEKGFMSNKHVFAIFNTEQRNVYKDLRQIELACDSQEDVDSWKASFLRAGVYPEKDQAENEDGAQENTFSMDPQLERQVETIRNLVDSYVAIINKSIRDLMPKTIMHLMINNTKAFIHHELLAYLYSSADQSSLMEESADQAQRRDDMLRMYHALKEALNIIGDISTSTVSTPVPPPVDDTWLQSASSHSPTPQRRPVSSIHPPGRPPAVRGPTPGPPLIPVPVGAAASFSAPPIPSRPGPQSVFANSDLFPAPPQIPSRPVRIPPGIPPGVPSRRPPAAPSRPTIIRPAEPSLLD
inactive: [1] -0.018 | ralimetinib 0.011 | [2] -0.027 | [3] -0.143 | [4] -0.07 | [5] 0.075 | [6] -0.08 | [7] 0.047 | [8] 0.058 | [9] -0.001 | [10] -0.018 | volasertib -0.031 | [11] -0.014 | [12] -0.153 | [13] 0.021 | saracatinib -0.047 | sotrastaurin -0.031

CLIC2 (UniProt O15247)
inactive: [1] -0.014 | ralimetinib 0.004 | [2] 0.004 | [3] 0.04 | [4] -0.01 | [5] 0.018 | [6] 0.005 | [7] 0.006 | [8] 0.001 | vemurafenib -0.004 | [9] 0.007 | barasertib -0.039 | [10] -0.014 | volasertib -0.011 | [11] -0.006 | [12] -0.064 | [13] -0.005 | saracatinib 0.015 | sotrastaurin 0

COPS9 (UniProt Q8WXC6)
UniProt Q8WXC6, sequence (Q8WXC6 whole entry, looked up): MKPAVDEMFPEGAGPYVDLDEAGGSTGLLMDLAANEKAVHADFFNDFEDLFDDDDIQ
inactive: [1] -0.059 | ralimetinib 0.146 | [2] -0.213 | [3] 0.173 | [7] 0.172 | [8] -0.184 | [9] -0.075 | volasertib 0.062 | [11] -0.197

CLUH (UniProt O75153)
inactive: [1] 0.093 | ralimetinib 0.008 | [2] -0.004 | [3] -0.044 | [4] -0.01 | [5] 0 | [6] -0.001 | [7] 0.006 | [8] 0.008 | vemurafenib -0.03 | [9] 0.014 | barasertib 0.024 | [10] 0.012 | volasertib -0.02 | [11] -0.009 | [12] -0.024 | [13] 0.117 | saracatinib 0.011 | sotrastaurin 0.01

DNA2 (UniProt P51530)
inactive: ralimetinib 0.016 | [2] 0.029 | [3] -0.06 | [4] -0.007 | [5] 0.002 | [6] -0.02 | [7] 0.001 | vemurafenib -0.094 | [10] -0.053 | [11] 0.051 | [12] 0.03 | [13] 0.022 | saracatinib 0.008 | sotrastaurin 0.073

COX7B (UniProt P24311)
UniProt P24311, sequence (P24311 whole entry, looked up): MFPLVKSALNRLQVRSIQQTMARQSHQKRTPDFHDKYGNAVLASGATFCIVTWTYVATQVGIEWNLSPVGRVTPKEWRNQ
inactive: [1] -0.016 | ralimetinib 0.014 | [2] -0.09 | [3] 0.008 | [4] -0.046 | [5] -0.144 | [6] 0.018 | [7] 0.039 | [8] 0.02 | vemurafenib 0.014 | [9] -0.047 | [10] -0.01 | volasertib 0.004 | [11] -0.051 | [12] 0.047 | [13] -0.013 | saracatinib -0.062 | sotrastaurin -0.028

CLASP1 isoform 4 (UniProt Q7Z460)
inactive: [3] -0.124 | [4] -0.226 | vemurafenib 0.272

CLIP1, A0A3B3ITA2
active: [13] 0.634
inactive: ralimetinib 0.156 | [2] -0.173 | [6] 0.019 | [7] -0.215 | vemurafenib -0.026 | [11] -0.015 | [12] -0.515 | sotrastaurin -0.021
